# Screening results: PubChem BioAssay, Bradner/Qi Labs at DFCI
# CBX7 inh: inhibitors of human CBX7 binding to H3K27me3 peptide | O95931 | AlphaScreen His6-CBX7 / biotin-H3K27me3 peptide binding; active compounds read low | normalised signal (fraction of DMSO) (no concentration beside the values) | hit rate 1.1% among 66,000 | AID 1224903; in the data active = normalised signal below about 0.5
# Target sequence (O95931 whole entry, looked up): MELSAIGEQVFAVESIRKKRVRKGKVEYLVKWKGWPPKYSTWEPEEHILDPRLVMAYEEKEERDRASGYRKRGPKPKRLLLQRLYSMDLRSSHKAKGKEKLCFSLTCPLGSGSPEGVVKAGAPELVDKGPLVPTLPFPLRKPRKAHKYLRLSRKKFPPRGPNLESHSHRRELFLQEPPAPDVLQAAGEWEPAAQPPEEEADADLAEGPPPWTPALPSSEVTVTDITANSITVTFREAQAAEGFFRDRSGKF
# * marks the source's active call; other numbers are inactive results; ! = not confirmed by another sample. The sample as a whole holds a higher share of hits than the screen did.
SMILES,CBX7 inh
CCOC(=O)c1nc(Nc2cccc(C(F)(F)F)c2)c2ccccc2n1,0.984
COc1cccc(-c2nn3c(COc4ccccc4)nnc3s2)c1,1.02
COc1ccc(OC)c(NC(=O)c2c(NCc3cccs3)sc3c2CCCCC3)c1,0.427*
Cc1cccc(NCC(O)Cn2c(C)c(C)c3ccccc32)c1 (stereo not drawn),0.474*
O=C1c2ccccc2C(=O)N1c1cccc(-c2csc(Nc3ccc4c(c3)OCO4)n2)c1,1.64
Fc1ccc(Nc2c(-c3ccccn3)nc3ccccn23)cc1,0.0587*
O=C1Nc2ccccc2Oc2cc([N+](=O)[O-])cc(Oc3cccc(Cl)c3Cl)c21,0.482*
COc1ccc(-c2csc(Nc3ccc4c(c3)OCO4)n2)cc1F,0.476*!
O=C(O)c1ccc(-c2nc(-c3cccc(Cl)c3)c(-c3ccccc3)[nH]2)cc1,0.715
CCN(CC)CCN1C(=O)Cn2c3c(c4cccc1c42)CCC3,1.13
CN(C)CCn1c2c(c3ccccc31)CCCn1nnnc1-2,0.764
COc1ccc(-c2nc(-c3cccs3)[nH]c2-c2ccccc2)cc1OC,0.894
Cc1cc(C)n(-c2nc3ccccc3nc2Nc2ccc(C(C)C)cc2)n1,2.8
Cc1ccc2nc(-c3ccncc3)c(NC3CCCC3)n2c1,1.12
Cc1cc(Nc2cc(C(F)(F)F)ccc2Cl)n2nc(C)nc2n1,1.03
COc1ccc(N2CCN(Cc3nc(-c4ccc(C)cc4)no3)CC2)cc1,0.316*
COc1cc(S(=O)(=O)NCCc2c(C)[nH]c3ccc(C)cc23)ccc1Cl,0.429*
O=C(NCc1cccnc1)C(=O)Nc1ccccc1,1.03
CCc1ccc(-c2nc(SCC(=O)NCC3CCCO3)c(-c3ccc(OC)c(OC)c3)[nH]2)cc1 (stereo not drawn),0.933
CCc1ccc2oc(-c3cccc(NC(=O)c4ncn[nH]4)c3)nc2c1,0.0127*
c1ccc(-c2csc(Nc3ccc4c(c3)OCO4)n2)cc1,0.37*!
CCCCCc1nnc(NC(=O)c2ccccc2O)s1,1.14
COc1ccc(N2Cc3cccc(C(=O)Nc4cccc(Cl)c4C)c3C2=O)cc1,0.949
COc1ccc(S(=O)(=O)NCCc2c(C)[nH]c3ccc(C)cc23)c2ccccc12,0.8
CCOc1ccc2nc(N3CCCC(C(=O)N4CCN(CC)CC4)C3)sc2c1 (stereo not drawn),0.434*
SMILES,CBX7 inh
CC(=O)Nc1ccc(Nc2nc(-c3sc(NC(=O)c4ccccc4)nc3C)cs2)cc1,1.03
CCCCC(=O)Nc1c2c(nc3c1CCC3)CCCC2,1.04
COc1ccccc1OCCCCCCc1c(C)n[nH]c1C,0.498*
COc1cc(C)nc(NC(=O)Nc2ccc(F)cc2)n1,1.05
COc1ccccc1C(=O)Nc1c(-c2ccccc2)nc2cc(C)ccn12,0.945
c1ccc2c(-c3nc(-c4ccncc4)no3)cc(-c3ccncc3)nc2c1,1.06
COc1ccc(OC)c(S(=O)(=O)NCCc2c(C)[nH]c3ccc(OC)cc23)c1,0.562
COc1ccccc1-c1nnc(NC(=O)c2ccc(S(=O)(=O)N3CC(C)OC(C)C3)cc2)o1 (stereo not drawn),0.675
O=C(CC1Sc2ccccc2NC1=O)Nc1ccc(-c2ccccc2)cc1 (stereo not drawn),1.01
Cc1ccc(-c2csc(Nc3ccccc3Cl)n2)cc1,1.04
O=C(c1c[nH]c2ccc(S(=O)(=O)N3CCCCC3c3cccnc3)cc2c1=O)N1CCCC1 (stereo not drawn),1.02
CCOC(=O)c1ccccc1NC(=O)c1c(Cl)ccc(Cl)c1OC,1.31
Cc1cccc(NC(=O)CSc2nccn2-c2cccc(Cl)c2)c1C,0.466*
Clc1ccc(-c2nc3ncccn3c2Nc2ccc3c(c2)OCCO3)cc1,0.854
Cc1nc(Oc2ccc(F)cc2)c(C(=O)NCc2ccccc2)c(C)c1Cl,1.32
COc1ccccc1NC(=O)c1c(NCc2cccc(F)c2)sc2c1CCC2,1.01
CCc1ccc2oc(-c3cccc(NC(=O)c4ccc(C)cc4)c3)nc2c1,1.07
COc1ccc(NCC(O)Cn2c3ccccc3c3ccccc32)cc1 (stereo not drawn),0.452*
CC(=O)c1cccc(Nc2nc(-c3c(C)nc4ncccn34)cs2)c1,0.851
COc1ccc(C)cc1S(=O)(=O)NCCc1c(C)[nH]c2ccc(C)cc12,0.404*
CCOCCCNC(=O)CN1C(=O)CC(C)(C)Sc2ccccc21,1.04
COc1cccc(-c2nn(C)c3sc(C(=O)NCCCN4CCN(C)CC4)cc23)c1,1.02
Cc1cccc2nc(-c3ccc(N(C)C)cc3)c(Nc3ccc4c(c3)OCO4)n12,0.836
COc1ccc(S(=O)(=O)N2CCCCC2c2cccnc2)cc1 (stereo not drawn),0.964
COc1ccc(C(=O)N2CC(=O)Nc3ccc(C)cc3C2c2ccc(F)cc2)c(OC)c1 (stereo not drawn),0.303*
SMILES,CBX7 inh
CCCc1cc(-c2onc(C)c2-c2ccc3c(c2)OCCCO3)c(O)cc1OC,0.681
COc1cccc(Nc2ncnc3c2cnn3-c2ccc(C)cc2C)c1,0.964
Cc1nc(N)sc1-c1csc(Nc2cccc(Cl)c2)n1,0.772
CN(Cc1ccccc1)S(=O)(=O)c1ccc(C(=O)Nc2nc(-c3ccccn3)cs2)cc1,0.94
C1=CC2=C(CO1)OCc1c2[nH]c2ccc3ccccc3c12,0.433*
Cc1c(C)n(CC(O)CN2CCCCCC2)c2ccccc12 (stereo not drawn),1.01
O=C(CCCN1C(=O)c2cccnc2C1=O)Nc1ccc(F)c(F)c1,1.1
Cc1ccsc1-c1nc(CSCC(=O)NCc2ccc(Cl)cc2)c(C)o1,0.863
CCc1cccc(-n2c(C)nc3c(cnn3-c3ccc(F)cc3)c2=O)c1,0.952
COc1cc(Cl)c(S(=O)(=O)NCCc2c(C)[nH]c3ccc(C)cc23)cc1Cl,0.595
CCn1cc(C(=O)N2CCCCC2)c(=O)c2ccc(C)nc21,1.09
Cc1ccc(-c2nnc(Nc3ccccc3)c3ccccc23)cc1S(=O)(=O)N(C)C,1.05
Cc1ccc(NC(=O)c2ccccc2O)nc1,0.924
O=C(Nc1cccc(-c2cn3ccccc3n2)c1)c1ccccc1F,0.956
COc1ccc(Cl)cc1Nc1nc(-c2sc(C)nc2C)cs1,0.987
O=C(Nc1nnc(C2CC2)o1)c1ccc(S(=O)(=O)N2CCCC2)cc1,0.454*
COc1ccc(CCNc2oc(COc3ccc(F)cc3)nc2C#N)cc1OC,0.547
COC(=O)CNc1c(-c2c[nH]c3ccccc23)nc2ccc(Br)cn12,0.799
CCN(CC)C(=O)c1c(NC(=O)c2ccccc2Cl)sc2c1CCCC2,0.995
Cc1cccc2c1-c1sc(C(=O)Nc3ccccc3F)cc1CO2,1.7
CCc1nnc(NS(=O)(=O)c2ccc(NC(=O)C34CC5CC(CC(C5)C3)C4)cc2)s1,1.06
Fc1ccc(Nc2c(-c3ccccc3)nc3ccccn23)cc1,1.04
CCOC(=O)c1sc2ncn(CC(=O)NCc3ccccc3)c(=O)c2c1C,1.06
Cc1ccc2nc(SCC(=O)Nc3cccc(C)c3C)[nH]c2c1,0.814
COc1cccc(-c2nc(-c3ccsc3)c(-c3ccccc3)[nH]2)c1OC,0.924
COc1ccc(C2Sc3ccccc3NC3=C2C(=O)c2ccccc23)cc1OC (stereo not drawn),0.4*
Clc1ccc(-c2nc3ccccn3c2Nc2ccc3c(c2)OCCO3)cc1,0.613
